# According to PubChem BioAssay (NCI):
# This is part of a sample that, as a whole, favours compounds with a hit. Of some 83,000 tested, about 20% had one in any assay.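 The test compound was applied at a single concentration to cells in 96-well plates for 48 hours, and percent growth was recorded.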 Unmarked numbers belong to inactive results. The source made the active and inactive calls. Rule for the calls: active = growth percent below 10; inactive = the rest.
# Experiments:
# Experiment in all cases: NCI-60 one-dose screen, 48 h (100 = growth as untreated, 0 = no growth, -100 = all killed)
# Conditions in all cases: 10 µM unless noted
# BT-549 breast = system: BT-549 breast
# SW-620 colon = system: SW-620 colon
# MCF7 breast = system: MCF7 breast
# HCT-116 colon = system: HCT-116 colon
# HCC-2998 colon = system: HCC-2998 colon
# KM12 colon = system: KM12 colon
# MDA-MB-435 melanoma = system: MDA-MB-435 melanoma
SMILES,growth (BT-549 breast),growth (SW-620 colon),growth (MCF7 breast),growth (HCT-116 colon),growth (HCC-2998 colon),growth (KM12 colon),growth (MDA-MB-435 melanoma)
Cc1c(C(N)=O)sc2c1c(=O)n(Cc1ccccc1)c1nnc(S(=O)(=O)CC(=O)Nc3ccc(Cl)cc3)n21,75.7%,39.6%,73.5%,15%,26%,55%,–
Clc1ccc2nc(Cl)c3ccccc3c2c1,89.6%,–,89.7%,19.4%,89.3%,55.7%,–
CC(C)C/C(=N\NC(=O)c1ccncc1)c1cc(Cl)ccc1O,-1.24% (active),31.1%,5.38% (active),0.442% (active),28.1%,25.8%,–
CCN1C(=O)c2ccc3c4c(ccc(c24)C1=O)C(=O)N(CCCNCc1ccccc1OC)C3=O,-75.9% (active),-57.4% (active),-25.5% (active),-79% (active),-82.6% (active),-35.1% (active),–
Cc1cc(C(C)(C)c2cc(C)c(O)c(CN(C)C)c2)cc(CN(C)C)c1O,84.5%,92.7%,96.4%,55.1%,82.1%,101%,–
CC(=O)NCCSC(=O)C(=O)SCCNC(C)=O,–,116%,125%,110%,-45.3% (active),–,106%
CC(C)(C)c1cc(O)c(O)c(C(C)(C)C)c1,61.2%,19.3%,36.3%,15.8%,59.5%,48.1%,–
CCCCc1nc(Cl)c(CO)n1Cc1ccc(-c2ccccc2-c2nn[nH]n2)cc1,106%,103%,–,102%,104%,103%,–
O=C(c1ccccc1)c1ccco1,97.8%,110%,93.2%,102%,–,107%,–
O=C(Nc1ccc(Oc2ccc(NC(=O)Nc3ccc([N+](=O)[O-])cc3)cc2)cc1)Nc1ccc([N+](=O)[O-])cc1,-21.5% (active),10.8%,-7.4% (active),-6.3% (active),–,-5.89% (active),–
O=C1NCN(c2ccccc2)C12CCN(CCCC(c1ccc(F)cc1)c1ccc(F)cc1)CC2,61.6%,77%,37.8%,30.1%,15.9%,76.3%,–
COc1ccc2nc3cc(Cl)ccc3c(N3CCN(c4ccnc(Nc5ccc(F)cc5)n4)CC3)c2c1,88.3%,89.2%,48.8%,41.4%,79.5%,79.1%,–
Cc1ccccc1-c1cc(Cc2ccccc2O)c(=O)[nH]n1,112%,116%,103%,93.5%,124%,98.1%,–
CCCCCCOc1ccc(/C=N/NC(N)=S)cc1,-5% (active),–,56.6%,33.6%,72.1%,48.9%,–
O=C(/C(=C/c1ccc([N+](=O)[O-])cc1)c1ccccc1)c1ccccc1,15.5%,11.7%,26.4%,6.38% (active),–,19.6%,–
COc1cc(C2=NN(C(C)=O)C(c3ccc(OC(C)=O)cc3OC(C)=O)O2)c(OC(C)=O)c2ccccc12 (configuration not stated),23.8%,30.9%,14.1%,14.4%,–,22.3%,–
O=C(CCc1nnc(Cn2ccnc2)o1)c1nc2ccccc2[nH]1,114%,109%,106%,106%,108%,111%,–
Cc1ccc([N+](=O)[O-])cc1NC(=O)Nc1cccc(F)c1,92.7%,99.7%,69.8%,44%,91.8%,80.9%,–
CCOc1ccccc1C(=O)OCC(=O)Nc1cccc(S(=O)(=O)N(C)C)c1,–,97%,102%,96.1%,98.9%,–,96.2%
CCOC(=O)/C(=C/c1ccccc1)C(=O)c1ccccc1,73.4%,70.9%,41.1%,39.4%,–,67.1%,–
CCC(C)(C)C(=O)O[C@H]1C[C@@H](C)C=C2C=C[C@H](C)[C@H](CC[C@@H]3C[C@@H](O)CC(=O)O3)[C@H]21,84%,61.2%,–,20.4%,71.9%,–,–
O=C(Nc1ccc(Cl)cc1)c1cc2c(cc1O)[nH]c1ccccc12,26.5%,19.1%,8.67% (active),14.1%,-21.5% (active),37.5%,–
O=C(O)c1ccc(NC(=O)c2cccc(Nc3ccnc(C(F)(F)F)c3)c2)cc1,95.8%,–,96.8%,95%,104%,107%,–
O=c1[nH]c(=O)n(C2CC(O)C(CO)O2)cc1C(F)(F)F (configuration not stated),–,52.7%,23.6%,39.4%,–,–,47.8%
O=C(NCCCO)c1cc(Cl)ccc1O,19.2%,23.1%,18.9%,10.9%,21.4%,14.5%,–
O=C1c2ccccc2-c2c1nc1ccccc1[n+]2[O-],98.2%,97.5%,95.8%,98.5%,104%,101%,–
COc1ccc(C2=NN(C(=O)c3cc(OC)c(OC)c(OC)c3)C(c3ccc(C#N)cc3)C2)cc1OC (configuration not stated),28.6%,16.1%,27%,13.6%,35.2%,15.1%,–
